# How the values were obtained:
# Conditions in all cases: concentration: 1 μM, replicates: in singlicate; n = 1
# AXL = tested on: AXL
# BIKE = tested on: T1, BIKE
# T1 construct: gene BMP2K
# BLK = tested on: BLK
# BMPR1A = tested on: BMPR1A
# BMPR1B = tested on: BMPR1B
# BMPR2 = tested on: BMPR2
# BMX = tested on: BMX
# BRAF = tested on: BRAF
# BRK = tested on: T2, BRK
# T2 construct: gene PTK6
# BRSK1 = tested on: BRSK1
# 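Further: KINOMEscan kinase panel screen.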
SMILES,%Inh (AXL),%Inh (BIKE),%Inh (BLK),%Inh (BMPR1A),%Inh (BMPR1B),%Inh (BMPR2),%Inh (BMX),%Inh (BRAF),%Inh (BRK),%Inh (BRSK1)
Nc1ncnc2c1ncn2-c1cccc(F)c1 [SKF-97560],13%,0%,0%,0%,29%,26%,24%,24%,0%,0%
CCCNC(=O)Nc1ccc(Oc2ncnc3ccn(C)c23)cc1,0%,0%,14%,10%,0%,16%,0%,0%,0%,0%
CN1C(=O)C(Nc2ccccc2)=C(c2ccccc2)C1=O [SB-300079],0%,0%,23%,12%,0%,14%,0%,9%,0%,0%
COC(=O)c1c(-c2ccccc2)c2cc(Br)ccc2c(=O)n1Cc1ccc(S(C)(=O)=O)cc1,7%,0%,9%,0%,19%,3%,17%,57%,0%,29%

# From PMC5540273 (PLoS ONE, 2017)
